Structures can show the parent of a compound that is named as a salt. ± gives the standard deviation of the averaged measurements.
Assays:
[1] = test system: Saccharomyces cerevisiae BY4741 SeMeCo community; test: z-score of prototroph abundance vs DMSO median; higher = larger share of this subpopulation than in DMSO controls; settings: 10 µM; 24 h; SM minimal medium; subpopulation (auxotrophy): Prototroph
How it was run: (§1)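 A Saccharomyces cerevisiae BY4741 community carried four plasmids, each restoring one auxotrophy and encoding a distinct fluorescent protein. It was pre-grown overnight to OD600 1.0, diluted to 0.3, and 70 µl was added to 384-well plates acoustically predosed with library drugs (10 µM final), then grown 24 h in minimal SM medium. Cells were paraformaldehyde-fixed and imaged by automated confocal microscopy, with single-auxotroph fluorescent strains setting thresholds and autofluorescence correction. Each subpopulation's abundance was scored as a z-score against the vehicle-well median.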

[2] = test system: Saccharomyces cerevisiae BY4741 SeMeCo community; test: z-score of subpopulation abundance vs DMSO median, subpopulation auxotrophic for U; higher = larger share of this subpopulation than in DMSO controls; settings: 10 µM; 24 h; SM minimal medium; subpopulation (auxotrophy): U
How it was run: as §1

[3] = test system: Saccharomyces cerevisiae BY4741 SeMeCo community; test: z-score of subpopulation abundance vs DMSO median, subpopulation auxotrophic for H; higher = larger share of this subpopulation than in DMSO controls; settings: 10 µM; 24 h; SM minimal medium; subpopulation (auxotrophy): H
How it was run: as §1

[4] = test system: Saccharomyces cerevisiae BY4741 SeMeCo community; test: z-score of subpopulation abundance vs DMSO median, subpopulation auxotrophic for LU; higher = larger share of this subpopulation than in DMSO controls; settings: 10 µM; 24 h; SM minimal medium; subpopulation (auxotrophy): LU
How it was run: as §1

[5] = test system: Saccharomyces cerevisiae BY4741 SeMeCo community; test: z-score of subpopulation abundance vs DMSO median, subpopulation auxotrophic for LM; higher = larger share of this subpopulation than in DMSO controls; settings: 10 µM; 24 h; SM minimal medium; subpopulation (auxotrophy): LM
How it was run: as §1

[6] = test system: Saccharomyces cerevisiae BY4741 SeMeCo community; test: z-score of subpopulation abundance vs DMSO median, subpopulation auxotrophic for HM; higher = larger share of this subpopulation than in DMSO controls; settings: 10 µM; 24 h; SM minimal medium; subpopulation (auxotrophy): HM
How it was run: as §1

[7] = test system: Saccharomyces cerevisiae BY4741 SeMeCo community; test: z-score of subpopulation abundance vs DMSO median, subpopulation auxotrophic for HU; higher = larger share of this subpopulation than in DMSO controls; settings: 10 µM; 24 h; SM minimal medium; subpopulation (auxotrophy): HU
How it was run: as §1

[8] = test system: Saccharomyces cerevisiae BY4741 SeMeCo community; test: z-score of subpopulation abundance vs DMSO median, subpopulation auxotrophic for UM; higher = larger share of this subpopulation than in DMSO controls; settings: 10 µM; 24 h; SM minimal medium; subpopulation (auxotrophy): UM
How it was run: as §1

[9] = test system: Saccharomyces cerevisiae BY4741 SeMeCo community; test: z-score of subpopulation abundance vs DMSO median, subpopulation auxotrophic for HL; higher = larger share of this subpopulation than in DMSO controls; settings: 10 µM; 24 h; SM minimal medium; subpopulation (auxotrophy): HL
How it was run: as §1

[10] = test system: Saccharomyces cerevisiae BY4741 SeMeCo community; test: z-score of subpopulation abundance vs DMSO median, subpopulation auxotrophic for HLU; higher = larger share of this subpopulation than in DMSO controls; settings: 10 µM; 24 h; SM minimal medium; subpopulation (auxotrophy): HLU
How it was run: as §1

[11] = test system: Saccharomyces cerevisiae BY4741 SeMeCo community; test: z-score of subpopulation abundance vs DMSO median, subpopulation auxotrophic for HLM; higher = larger share of this subpopulation than in DMSO controls; settings: 10 µM; 24 h; SM minimal medium; subpopulation (auxotrophy): HLM
How it was run: as §1

[12] = test system: Saccharomyces cerevisiae BY4741 SeMeCo community; test: z-score of subpopulation abundance vs DMSO median, subpopulation auxotrophic for HUM; higher = larger share of this subpopulation than in DMSO controls; settings: 10 µM; 24 h; SM minimal medium; subpopulation (auxotrophy): HUM
How it was run: as §1

[13] = test system: Saccharomyces cerevisiae BY4741 SeMeCo community; test: z-score of subpopulation abundance vs DMSO median, subpopulation auxotrophic for LUM; higher = larger share of this subpopulation than in DMSO controls; settings: 10 µM; 24 h; SM minimal medium; subpopulation (auxotrophy): LUM
How it was run: as §1

[14] = test system: Saccharomyces cerevisiae BY4741 SeMeCo community; test: mean cell size (pixel area) (pixels); higher = larger cells; settings: 10 µM; 24 h; SM minimal medium
How it was run: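 Drug was acoustically predosed into 384-well plates to a final 10 µM in SM medium, and each well received 70 µl of Saccharomyces cerevisiae BY4741 diluted to OD600 = 0.3 from an overnight preculture at OD600 = 1.0. This four-plasmid fluorescent community carries one fluorescent marker per plasmid, and each plasmid complements one auxotrophy. After 24 h, the cells were fixed with paraformaldehyde and imaged by automated confocal microscopy, and Harmony analysis yielded mean cell pixel area per well. Each value is averaged over 3 replicates. Same SeMeCo high-content imaging drug screen: Selleck FDA-approved drugs at 10 µM, 24 h in SM medium, 384-well plates, 3 replicates.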

[15] = test system: Saccharomyces cerevisiae BY4741 SeMeCo community; test: z-score of subpopulation abundance vs DMSO median, subpopulation auxotrophic for L; higher = larger share of this subpopulation than in DMSO controls; settings: 10 µM; 24 h; SM minimal medium; subpopulation (auxotrophy): L
How it was run: as §1

[16] = test system: Saccharomyces cerevisiae BY4741 SeMeCo community; test: z-score of subpopulation abundance vs DMSO median, subpopulation auxotrophic for HLUM; higher = larger share of this subpopulation than in DMSO controls; settings: 10 µM; 24 h; SM minimal medium; subpopulation (auxotrophy): HLUM
How it was run: as §1

Row | SMILES | z-score of prototroph abundance [1] | z-score of subpopulation abundance [2] | z-score of subpopulation abundance [3] | z-score of subpopulation abundance [4] | z-score of subpopulation abundance [5] | z-score of subpopulation abundance [6] | z-score of subpopulation abundance [7] | z-score of subpopulation abundance [8] | z-score of subpopulation abundance [9] | z-score of subpopulation abundance [10] | z-score of subpopulation abundance [11] | z-score of subpopulation abundance [12] | z-score of subpopulation abundance [13] | mean cell size [14] | z-score of subpopulation abundance [15] | z-score of subpopulation abundance [16]
1 | CC1(C)S[C@@H]2[C@H](NC(=O)[C@H](NC(=O)N3CCNC3=O)c3ccccc3)C(=O)N2[C@H]1C(=O)O [Azlocillin sodium salt] | 0.68 | -1.51 | -0.59 | -0.34 | 1.34 | -0.15 | -1.18 | -1.29 | 0.33 | -0.4 | -0.3 | -1.31 | 0.86 |  |  | 
2 | CC(NCCC(c1ccccc1)c1ccccc1)c1ccccc1 (stereo unspecified) [Fendiline hydrochloride] | 1.56 | -0.43 |  | -0.77 |  | -1.15 | -0.97 | -1.15 |  | -0.27 |  | -0.72 |  | 12.1 ± 0.2 | 0.03 | -0.29
3 | COc1cccc2c1C(=O)c1c(O)c3c(c(O)c1C2=O)C[C@@](O)(C(C)=O)C[C@@H]3O[C@H]1C[C@H](N)[C@H](O)[C@H](C)O1 [Daunorubicin HCl] | -0.6 | 4.14 |  | 3.27 | -1.4 | -3.07 | 4.21 | 0.35 | 0.73 | 4.11 | -0.29 | 1.29 | 1.18 | 12.78 ± 0.043 |  | 
4 | CCN(CC)CCOc1ccc2c(c1)C(=O)c1cc(OCCN(CC)CC)ccc1-2 [Tilorone dihydrochloride] | 0.72 | 0.24 | 0.18 | -0.27 | -0.86 | -1.02 | 0.05 | -0.31 | -0.65 | -0.23 | 0.21 |  | -0.39 | 12.3 ± 0.13 | -0.72 | -0.11
5 | Nc1nc2c(ncn2COCCO)c(=O)[nH]1 [Aciclovir] | 0.49 | -0.49 | -0.28 | 0.29 | 0.9 | -0.46 | -0.91 | -0.79 | -0.76 | -0.88 | -0.49 |  | 0.25 | 12.5 ± 0.32 | 1.26 | 0.48
6 | Cc1onc(-c2c(Cl)cccc2Cl)c1C(=O)N[C@@H]1C(=O)N2[C@@H]1SC(C)(C)[C@@H]2C(=O)O [Dicloxacillin Sodium] | 0.04 | -0.31 | 0.19 | 0.85 | 0.35 | -0.31 | -0.23 | -0.45 | -0.68 | -0.51 | -0.56 |  | 0.88 |  | 1.32 | 1.07
7 | CN1CCN(CC(=O)N2c3ccccc3C(=O)Nc3cccnc32)CC1 [Pirenzepine dihydrochloride] | 0.72 | -0.46 | 0.01 | -0.44 | -0.32 | -0.85 |  | -0.76 | -0.63 | -0.21 | -0.87 |  | -1.37 | 11.97 ± 0.054 | -0.62 | -0.89
8 | CCN(CC)C(=O)N1CCN(C)CC1 [Diethylcarbamazine citrate] |  | 0.67 | -0.57 | 0.3 | -0.13 |  | -0.43 | 0.18 | -1.04 | -0.06 |  | 0.13 |  | 12.6 ± 0.14 | -0.21 | -0.66
9 | CNCC[C@@H](Oc1ccccc1C)c1ccccc1 [Atomoxetine HCl] |  | 0.03 | -0.84 | 0 | 0.36 | -0.84 |  | -0.26 | -0.43 | 0.11 | -0.77 |  | 0.05 | 12.4 ± 0.22 | 0.96 | 1.1
10 | Clc1ccc(C(Cn2ccnc2)OCc2ccc(Sc3ccccc3)cc2)c(Cl)c1 (stereo unspecified) [Fenticonazole Nitrate] | -13.4 | 4.22 | 25 | 4.88 | -5.38 | -6.61 | 28.7 |  |  | 14.8 |  | 4.77 | -1.04 | 10.7 ± 0.2 | 4.64 | 109
11 | C#CCN(C)Cc1ccccc1 [Pargyline hydrochloride] | 0.24 | 0.56 |  | 1.29 | -0.51 |  | -0.08 | -0.55 | -0.44 | 0.43 | -0.13 |  | 0.15 | 12.7 ± 0.23 | 0.76 | 
12 | CN(Cc1cnc2nc(N)nc(N)c2n1)c1ccc(C(=O)N[C@@H](CCC(=O)O)C(=O)O)cc1 [Methotrexate] | -1.88 |  | 8.39 | -1.77 | 1.07 | 6.94 | 1.71 | -4.22 | 6.68 | 4.61 |  | 0 | 0.73 | 15.5 ± 0.33 | -0.82 | 6.15
13 | O=C1c2c(O)ccc(O)c2C(=O)c2c(NCCNCCO)ccc(NCCNCCO)c21 [Mitoxantrone 2HCl] | -2.59 | -1.69 | 21.2 | 3.06 | -5.45 | -7.73 | 26.5 |  | 20.9 | 54.8 | -2.5 |  | -5.01 | 12.9 ± 0.15 |  | -2.13
14 | CONC(=O)Nc1ccc(-c2sc3c(c2CN(C)C)c(=O)n(-c2ccc(OC)nn2)c(=O)n3Cc2c(F)cccc2F)cc1 [Relugolix] | 0.18 | 0.32 | 0.68 | -0.09 | -0.08 | -0.86 | 0.09 | -0.12 | -0.26 | 0.32 | -0.07 |  | 0.11 |  | 0.15 | 0.58
15 | NC[C@@H]1O[C@H](O[C@H]2[C@@H](O)[C@H](O[C@@H]3[C@@H](O)[C@H](N)C[C@H](N)[C@H]3O[C@H]3O[C@H](CO)[C@@H](O)[C@H](O)[C@H]3N)O[C@@H]2CO)[C@H](N)[C@@H](O)[C@@H]1O [Paromomycin Sulfate] | -0.33 | -0.06 | 0.2 | -0.04 |  | 1.15 | -0.92 | -0.2 | 0.39 | -0.44 | 0.02 | 0.69 |  | 12.31 ± 0.12 |  | 
16 | C#CCN[C@@H]1CCc2ccccc21 [Rasagiline Mesylate] | 0.23 | -0.4 | 0.22 | 0.5 | 0.42 |  | -0.74 | -0.05 | 0.37 | 0.21 |  | -0.47 | 0.19 | 12.49 ± 0.065 |  | 0.44

Source: the supplement of paper PMC8975748
